Source: PMC7862700, “An all-to-all approach to the identification of sequence-specific readers for epigenetic DNA modifications on cytosine”

Legend:
Test in all cases: DAPPL (digital affinity profiling via proximity ligation, sequencing); 10 mM Tris-HCl pH 7.5, 50 mM NaCl, 1 mM DTT, 4% glycerol, room temperature, 30 min; GST-TFs on glutathione beads, 16-mer random dsDNA library, 0.1% formaldehyde crosslink after washing; high values mean tight binding
Conditions in all cases: protein: recombinant; tags: N-terminal GST; dsDNA, one strand shown
FEV = target: T1, FEV (Homo sapiens, UniProt Q99581 1-238)
T1 sequence: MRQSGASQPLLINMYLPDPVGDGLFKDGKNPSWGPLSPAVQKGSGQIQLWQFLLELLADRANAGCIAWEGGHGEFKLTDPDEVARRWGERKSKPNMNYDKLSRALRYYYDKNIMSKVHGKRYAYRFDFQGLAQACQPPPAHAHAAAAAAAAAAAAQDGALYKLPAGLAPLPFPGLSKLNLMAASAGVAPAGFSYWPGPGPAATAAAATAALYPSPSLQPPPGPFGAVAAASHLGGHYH
Method in brief: (§1)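 Binding signal is given per hexamer as its read frequency for a factor divided by its frequency in the tag-only sample. GST-fused human transcription factors were expressed in yeast, captured on glutathione beads, barcoded with DNA and pooled with that sample, then incubated with 200 nmole of a 16-mer random double-stranded DNA library in Tris/NaCl/DTT/glycerol buffer for 30 min at room temperature. The pools were then washed, crosslinked, proximity-ligated, amplified by PCR and sequenced on an Illumina NextSeq500.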

ETV5 = ETV5 (Homo sapiens, UniProt P41161 1-510)
Method in brief: as §1

SPIC = target: T2, SPIC (Homo sapiens, UniProt Q8N5J4 1-248)
T2 sequence: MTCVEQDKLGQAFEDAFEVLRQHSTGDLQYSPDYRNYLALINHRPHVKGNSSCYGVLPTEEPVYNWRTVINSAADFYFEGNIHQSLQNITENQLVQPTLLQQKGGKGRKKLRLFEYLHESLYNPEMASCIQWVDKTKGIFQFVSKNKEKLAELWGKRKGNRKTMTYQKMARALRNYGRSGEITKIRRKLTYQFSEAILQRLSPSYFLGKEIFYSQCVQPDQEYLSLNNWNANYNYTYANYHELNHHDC
Method in brief: as §1

ELF4 = ELF4 (Homo sapiens, UniProt Q99607 1-663)
Method in brief: as §1

ELK4 = target: T3, ELK4 (Homo sapiens, UniProt P28324-2 1-405)
T3 sequence: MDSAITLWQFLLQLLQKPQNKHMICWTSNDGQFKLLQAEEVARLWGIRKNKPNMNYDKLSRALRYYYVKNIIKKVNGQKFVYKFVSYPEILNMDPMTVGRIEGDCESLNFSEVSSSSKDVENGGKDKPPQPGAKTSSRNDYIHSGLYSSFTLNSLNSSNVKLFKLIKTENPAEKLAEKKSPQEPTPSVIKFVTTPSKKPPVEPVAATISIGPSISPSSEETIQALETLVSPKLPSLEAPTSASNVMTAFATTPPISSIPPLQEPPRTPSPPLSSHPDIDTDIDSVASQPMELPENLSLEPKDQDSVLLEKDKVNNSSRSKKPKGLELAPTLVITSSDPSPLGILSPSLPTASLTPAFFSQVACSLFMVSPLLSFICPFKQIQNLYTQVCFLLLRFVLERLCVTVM
Method in brief: as §1

ETV2 = target: T4, ETV2 (Homo sapiens, UniProt O00321 1-342)
T4 sequence: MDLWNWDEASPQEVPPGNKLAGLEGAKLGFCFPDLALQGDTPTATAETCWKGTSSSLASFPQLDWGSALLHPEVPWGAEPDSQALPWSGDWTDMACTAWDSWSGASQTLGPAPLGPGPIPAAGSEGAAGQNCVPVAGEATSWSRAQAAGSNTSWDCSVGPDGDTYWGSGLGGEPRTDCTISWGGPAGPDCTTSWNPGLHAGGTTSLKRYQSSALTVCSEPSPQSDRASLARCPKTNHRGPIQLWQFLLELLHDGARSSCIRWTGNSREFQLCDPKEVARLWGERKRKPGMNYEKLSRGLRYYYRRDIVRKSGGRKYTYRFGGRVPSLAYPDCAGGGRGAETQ
Method in brief: as §1

ELF3 = target: T5, ELF3 (Homo sapiens, UniProt P78545 1-371)
T5 sequence: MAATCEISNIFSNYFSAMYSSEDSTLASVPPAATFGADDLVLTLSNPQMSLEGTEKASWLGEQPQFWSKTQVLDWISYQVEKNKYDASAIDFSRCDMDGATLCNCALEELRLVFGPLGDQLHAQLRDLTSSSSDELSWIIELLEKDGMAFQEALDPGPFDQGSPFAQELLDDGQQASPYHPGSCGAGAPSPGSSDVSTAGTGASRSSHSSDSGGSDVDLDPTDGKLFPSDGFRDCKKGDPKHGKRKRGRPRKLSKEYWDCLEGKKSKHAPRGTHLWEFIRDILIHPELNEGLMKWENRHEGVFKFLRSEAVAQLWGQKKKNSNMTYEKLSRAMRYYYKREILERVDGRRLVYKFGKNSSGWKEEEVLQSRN
Method in brief: as §1

ETV1 = ETV1 (Homo sapiens, UniProt P50549 1-477)
Method in brief: as §1

ERF = target: T6, ERF (Homo sapiens, UniProt P50548 1-548)
T6 sequence: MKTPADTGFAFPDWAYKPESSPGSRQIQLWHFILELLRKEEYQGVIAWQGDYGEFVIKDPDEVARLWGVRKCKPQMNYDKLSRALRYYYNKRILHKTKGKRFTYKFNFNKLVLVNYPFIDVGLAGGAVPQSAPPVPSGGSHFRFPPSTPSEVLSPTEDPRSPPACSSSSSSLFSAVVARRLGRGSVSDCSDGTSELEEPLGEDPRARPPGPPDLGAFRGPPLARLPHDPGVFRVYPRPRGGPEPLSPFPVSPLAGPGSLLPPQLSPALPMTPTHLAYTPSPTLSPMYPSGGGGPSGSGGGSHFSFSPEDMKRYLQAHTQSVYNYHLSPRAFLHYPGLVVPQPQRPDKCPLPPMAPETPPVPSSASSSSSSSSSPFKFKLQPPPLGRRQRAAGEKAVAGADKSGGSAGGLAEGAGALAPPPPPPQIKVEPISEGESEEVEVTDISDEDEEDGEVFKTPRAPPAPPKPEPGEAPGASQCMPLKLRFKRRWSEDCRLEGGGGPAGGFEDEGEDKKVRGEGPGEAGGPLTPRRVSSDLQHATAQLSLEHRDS
Method in brief: as §1

ETV3L = target: T7, ETV3L (Homo sapiens, UniProt Q6ZN32 1-361)
T7 sequence: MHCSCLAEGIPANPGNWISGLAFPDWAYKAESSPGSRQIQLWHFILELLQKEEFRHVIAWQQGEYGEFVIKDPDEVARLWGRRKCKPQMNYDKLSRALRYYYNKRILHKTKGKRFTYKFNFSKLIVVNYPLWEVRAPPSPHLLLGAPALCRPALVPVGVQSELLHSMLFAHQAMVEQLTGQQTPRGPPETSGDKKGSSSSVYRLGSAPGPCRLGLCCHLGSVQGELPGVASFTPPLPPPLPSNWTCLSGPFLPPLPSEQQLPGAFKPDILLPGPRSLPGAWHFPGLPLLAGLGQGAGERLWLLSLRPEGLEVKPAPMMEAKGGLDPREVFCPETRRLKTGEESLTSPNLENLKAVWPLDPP
Method in brief: as §1

ETS2 = target: T8, ETS2 (Homo sapiens, UniProt P15036 1-469)
T8 sequence: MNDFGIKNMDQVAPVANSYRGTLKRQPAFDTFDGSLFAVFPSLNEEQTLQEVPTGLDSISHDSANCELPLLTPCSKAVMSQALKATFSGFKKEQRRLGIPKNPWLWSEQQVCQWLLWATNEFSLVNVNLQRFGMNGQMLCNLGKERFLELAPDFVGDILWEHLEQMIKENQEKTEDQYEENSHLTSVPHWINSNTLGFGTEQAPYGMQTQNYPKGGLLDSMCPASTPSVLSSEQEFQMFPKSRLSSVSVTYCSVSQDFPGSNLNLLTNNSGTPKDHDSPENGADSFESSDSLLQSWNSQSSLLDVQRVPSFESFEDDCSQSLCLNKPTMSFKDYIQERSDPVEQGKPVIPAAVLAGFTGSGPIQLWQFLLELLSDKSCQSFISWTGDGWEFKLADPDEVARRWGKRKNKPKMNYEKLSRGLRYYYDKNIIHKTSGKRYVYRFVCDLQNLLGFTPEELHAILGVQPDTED
Method in brief: as §1

SPDEF = target: T9, SPDEF (Homo sapiens, UniProt O95238 1-335)
T9 sequence: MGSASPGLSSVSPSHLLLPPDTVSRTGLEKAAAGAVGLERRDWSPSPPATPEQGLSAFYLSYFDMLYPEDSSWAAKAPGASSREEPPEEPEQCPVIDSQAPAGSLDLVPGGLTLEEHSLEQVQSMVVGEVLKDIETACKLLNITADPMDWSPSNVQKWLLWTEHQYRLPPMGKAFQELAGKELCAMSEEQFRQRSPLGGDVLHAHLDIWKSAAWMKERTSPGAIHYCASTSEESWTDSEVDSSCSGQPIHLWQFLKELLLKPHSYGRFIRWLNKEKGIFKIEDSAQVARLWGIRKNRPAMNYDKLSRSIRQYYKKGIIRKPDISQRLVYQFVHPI
Method in brief: as §1

ETV7 = target: T10, ETV7 (Homo sapiens, UniProt Q9Y603 1-341)
T10 sequence: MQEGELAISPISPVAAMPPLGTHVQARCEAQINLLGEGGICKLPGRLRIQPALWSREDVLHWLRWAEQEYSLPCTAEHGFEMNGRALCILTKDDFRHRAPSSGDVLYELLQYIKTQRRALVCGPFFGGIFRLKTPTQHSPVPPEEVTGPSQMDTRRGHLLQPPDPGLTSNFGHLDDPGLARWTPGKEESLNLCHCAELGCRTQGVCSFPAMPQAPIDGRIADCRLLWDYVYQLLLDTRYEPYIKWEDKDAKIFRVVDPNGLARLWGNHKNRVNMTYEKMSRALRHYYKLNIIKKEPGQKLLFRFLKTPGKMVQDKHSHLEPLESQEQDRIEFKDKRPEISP
Method in brief: as §1

ELF5 = target: T11, ELF5 (Homo sapiens, UniProt Q9UKW6-2 1-255)
T11 sequence: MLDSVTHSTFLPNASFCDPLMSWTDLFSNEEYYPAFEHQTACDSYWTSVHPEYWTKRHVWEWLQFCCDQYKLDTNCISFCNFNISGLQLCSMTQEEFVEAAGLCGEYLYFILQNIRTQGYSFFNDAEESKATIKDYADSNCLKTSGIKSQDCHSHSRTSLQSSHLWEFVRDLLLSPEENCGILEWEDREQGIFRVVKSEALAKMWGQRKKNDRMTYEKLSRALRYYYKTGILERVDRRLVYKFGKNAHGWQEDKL
Method in brief: as §1

ETV3 = target: T12, ETV3 (Homo sapiens, UniProt P41162-2 1-143)
T12 sequence: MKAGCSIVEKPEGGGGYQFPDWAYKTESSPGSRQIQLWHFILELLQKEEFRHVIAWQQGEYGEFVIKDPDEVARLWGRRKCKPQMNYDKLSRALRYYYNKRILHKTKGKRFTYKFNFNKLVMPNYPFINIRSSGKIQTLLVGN
Method in brief: as §1

ETV6 = ETV6 (Homo sapiens, UniProt P41212 1-452)
Method in brief: as §1

Sequence of ELF4 (Q99607 whole entry): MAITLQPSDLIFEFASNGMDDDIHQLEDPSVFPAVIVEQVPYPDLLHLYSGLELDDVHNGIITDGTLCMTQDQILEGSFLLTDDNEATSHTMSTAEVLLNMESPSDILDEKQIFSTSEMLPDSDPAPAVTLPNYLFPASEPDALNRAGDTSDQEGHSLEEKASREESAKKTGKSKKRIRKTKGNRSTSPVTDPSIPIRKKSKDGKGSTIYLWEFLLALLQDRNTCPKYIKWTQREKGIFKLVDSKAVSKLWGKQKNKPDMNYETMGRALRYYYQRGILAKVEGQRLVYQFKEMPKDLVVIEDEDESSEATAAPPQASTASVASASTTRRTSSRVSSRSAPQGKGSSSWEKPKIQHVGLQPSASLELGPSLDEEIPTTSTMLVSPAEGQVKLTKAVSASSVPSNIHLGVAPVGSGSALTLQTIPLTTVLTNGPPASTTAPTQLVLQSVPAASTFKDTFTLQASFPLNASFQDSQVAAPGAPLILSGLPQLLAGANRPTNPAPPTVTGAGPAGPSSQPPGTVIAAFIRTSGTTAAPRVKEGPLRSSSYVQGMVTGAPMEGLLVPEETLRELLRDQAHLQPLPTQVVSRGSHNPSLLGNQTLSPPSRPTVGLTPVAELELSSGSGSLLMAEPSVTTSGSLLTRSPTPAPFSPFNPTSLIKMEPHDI
Sequence of ETV6 (P41212 whole entry): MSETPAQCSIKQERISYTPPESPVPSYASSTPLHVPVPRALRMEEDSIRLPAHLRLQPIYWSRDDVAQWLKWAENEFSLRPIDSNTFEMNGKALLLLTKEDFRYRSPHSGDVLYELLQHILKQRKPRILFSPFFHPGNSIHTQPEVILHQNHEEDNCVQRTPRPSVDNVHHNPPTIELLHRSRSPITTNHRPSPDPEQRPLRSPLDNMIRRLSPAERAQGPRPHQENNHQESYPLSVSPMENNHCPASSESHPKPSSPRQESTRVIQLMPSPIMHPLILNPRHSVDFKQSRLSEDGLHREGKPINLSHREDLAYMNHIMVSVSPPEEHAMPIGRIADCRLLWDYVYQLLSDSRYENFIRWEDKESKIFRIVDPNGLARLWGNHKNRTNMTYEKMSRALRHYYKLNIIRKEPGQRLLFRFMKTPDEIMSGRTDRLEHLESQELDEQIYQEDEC
Sequence of ETV5 (P41161 whole entry): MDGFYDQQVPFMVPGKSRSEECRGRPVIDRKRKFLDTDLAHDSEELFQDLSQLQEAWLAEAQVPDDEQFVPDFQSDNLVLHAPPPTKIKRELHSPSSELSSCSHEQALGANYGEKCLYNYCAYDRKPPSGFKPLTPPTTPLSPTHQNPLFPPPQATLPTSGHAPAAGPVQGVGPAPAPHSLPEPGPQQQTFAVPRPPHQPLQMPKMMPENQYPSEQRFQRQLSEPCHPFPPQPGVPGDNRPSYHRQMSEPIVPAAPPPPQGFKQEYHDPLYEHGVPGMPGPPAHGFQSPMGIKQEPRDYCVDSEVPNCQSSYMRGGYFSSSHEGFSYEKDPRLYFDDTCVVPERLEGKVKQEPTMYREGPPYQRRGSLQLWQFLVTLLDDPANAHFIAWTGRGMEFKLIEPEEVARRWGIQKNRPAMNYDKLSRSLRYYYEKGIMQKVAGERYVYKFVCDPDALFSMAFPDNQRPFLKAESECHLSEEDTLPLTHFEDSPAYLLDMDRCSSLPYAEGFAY
Sequence of ETV1 (P50549 whole entry): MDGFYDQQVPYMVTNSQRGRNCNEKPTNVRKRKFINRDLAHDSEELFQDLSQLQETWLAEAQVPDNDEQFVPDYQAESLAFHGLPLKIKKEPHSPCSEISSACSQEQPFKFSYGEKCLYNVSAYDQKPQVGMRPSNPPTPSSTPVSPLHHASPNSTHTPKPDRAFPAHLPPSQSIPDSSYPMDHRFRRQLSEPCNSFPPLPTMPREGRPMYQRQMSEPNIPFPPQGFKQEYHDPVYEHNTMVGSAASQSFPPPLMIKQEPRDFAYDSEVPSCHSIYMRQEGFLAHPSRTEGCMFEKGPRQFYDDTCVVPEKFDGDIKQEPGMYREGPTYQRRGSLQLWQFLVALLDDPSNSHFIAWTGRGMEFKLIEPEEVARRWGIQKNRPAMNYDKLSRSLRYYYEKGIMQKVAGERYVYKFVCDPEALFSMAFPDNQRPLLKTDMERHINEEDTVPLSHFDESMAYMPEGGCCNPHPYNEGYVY

Sequence	binding signal (FEV)	binding signal (ETV5)	binding signal (SPIC)	binding signal (ELF4)	binding signal (ELK4)	binding signal (ETV2)	binding signal (ELF3)	binding signal (ETV1)	binding signal (ERF)	binding signal (ETV3L)	binding signal (ETS2)	binding signal (SPDEF)	binding signal (ETV7)	binding signal (ELF5)	binding signal (ETV3)	binding signal (ETV6)
GTACAC	1.2 fold enrichment (6-mer frequency, TF over GST control)	1.27 fold enrichment (6-mer frequency, TF over GST control)	1.33 fold enrichment (6-mer frequency, TF over GST control)	1.29 fold enrichment (6-mer frequency, TF over GST control)	1.23 fold enrichment (6-mer frequency, TF over GST control)	1.17 fold enrichment (6-mer frequency, TF over GST control)	1.26 fold enrichment (6-mer frequency, TF over GST control)	1.2 fold enrichment (6-mer frequency, TF over GST control)	1.15 fold enrichment (6-mer frequency, TF over GST control)	1.16 fold enrichment (6-mer frequency, TF over GST control)	1.18 fold enrichment (6-mer frequency, TF over GST control)	1.2 fold enrichment (6-mer frequency, TF over GST control)	1.24 fold enrichment (6-mer frequency, TF over GST control)	1.2 fold enrichment (6-mer frequency, TF over GST control)	1.21 fold enrichment (6-mer frequency, TF over GST control)	1.29 fold enrichment (6-mer frequency, TF over GST control)
GCCACT	1.31 fold enrichment (6-mer frequency, TF over GST control)	1.2 fold enrichment (6-mer frequency, TF over GST control)	1.12 fold enrichment (6-mer frequency, TF over GST control)	1.21 fold enrichment (6-mer frequency, TF over GST control)	1.24 fold enrichment (6-mer frequency, TF over GST control)	1.15 fold enrichment (6-mer frequency, TF over GST control)	1.1 fold enrichment (6-mer frequency, TF over GST control)	1.22 fold enrichment (6-mer frequency, TF over GST control)	1.16 fold enrichment (6-mer frequency, TF over GST control)	1.07 fold enrichment (6-mer frequency, TF over GST control)	1.19 fold enrichment (6-mer frequency, TF over GST control)	1.15 fold enrichment (6-mer frequency, TF over GST control)	1.12 fold enrichment (6-mer frequency, TF over GST control)	1.16 fold enrichment (6-mer frequency, TF over GST control)	1.16 fold enrichment (6-mer frequency, TF over GST control)	1.21 fold enrichment (6-mer frequency, TF over GST control)
GTGACC	1.36 fold enrichment (6-mer frequency, TF over GST control)	1.22 fold enrichment (6-mer frequency, TF over GST control)	1.34 fold enrichment (6-mer frequency, TF over GST control)	1.27 fold enrichment (6-mer frequency, TF over GST control)	1.36 fold enrichment (6-mer frequency, TF over GST control)	1.12 fold enrichment (6-mer frequency, TF over GST control)	1.3 fold enrichment (6-mer frequency, TF over GST control)	1.24 fold enrichment (6-mer frequency, TF over GST control)	1.24 fold enrichment (6-mer frequency, TF over GST control)	1.26 fold enrichment (6-mer frequency, TF over GST control)	1.25 fold enrichment (6-mer frequency, TF over GST control)	1.32 fold enrichment (6-mer frequency, TF over GST control)	1.3 fold enrichment (6-mer frequency, TF over GST control)	1.25 fold enrichment (6-mer frequency, TF over GST control)	1.38 fold enrichment (6-mer frequency, TF over GST control)	1.1 fold enrichment (6-mer frequency, TF over GST control)
